{"source": "the supplement of paper PMC10941209", "data": [{"tested_on": "Toxoplasma gondii RH 2F1 tachyzoites (intracellular in HFF)", "test": "parasite survival relative to DMSO control; higher = less antiparasitic activity, active = 20 or less", "settings": "1 µM; 72 h", "procedure": "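Primary single-dose screen of the MMV Pandemic Response Box at 1 uM against T. gondii RH-2F1 (beta-galactosidase) tachyzoites in HFF cells, 72 h at 37 C. Parasite growth read by CPRG absorbance at 570 nm and normalised to DMSO-treated infected controls (% survival); pyrimethamine was the reference drug. The paper calls at least 80% inhibition a hit.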", "values": [{"molecule": "CC(=O)NC[C@H]1CN(c2ccc(N3CCSCC3)c(F)c2)C(=O)O1", "parasite survival": "44% (inactive)"}, {"molecule": "FC(F)(F)c1cc(C(F)(F)F)c2ccc3nc(-c4nnco4)cn3c2n1", "parasite survival": "77.8% (inactive)"}, {"molecule": "Oc1cc(-c2cccc3ccccc23)[nH]n1", "parasite survival": "55.1% (inactive)"}, {"molecule": "Cc1cc(O)c2c(c1)C(=O)c1c(I)c(O)c(I)c(O)c1C2=O", "parasite survival": "47% (inactive)"}, {"molecule": "NCCCc1ccccc1C(=O)Nc1ncc([N+](=O)O)s1", "parasite survival": "47.9% (inactive)"}, {"molecule": "O=C1c2cccc3cccc(c23)C(=O)N1CC1CO1", "note": "(stereo not given)", "parasite survival": "51.9% (inactive)"}, {"molecule": "Cc1ccc(S(=O)(=O)Nc2cccc3cccnc23)cc1", "parasite survival": "4.22% (active)"}, {"molecule": "CCCCCCCCC(CP(=O)(O)C(C)N)C(=O)O", "note": "(stereo not given)", "parasite survival": "62.7% (inactive)"}, {"molecule": "C[C@H]1COc2c(N3CCN(C)CC3)c(F)cc3c(=O)c(C(=O)O)cn1c23", "parasite survival": "51.4% (inactive)"}, {"molecule": "COc1c(F)c(F)cc2c(=O)c(C(=O)O)cn(C3CC3)c12", "parasite survival": "63.8% (inactive)"}, {"molecule": "O=c1[nH]cnc2c1ncn2[C@H]1CC[C@@H](CO)O1", "parasite survival": "79.3% (inactive)"}, {"molecule": "O=[N+]([O-])c1ccc2c(CCc3c[nH]c4ccccc34)c[nH]c2c1", "parasite survival": "43.3% (inactive)"}, {"molecule": "COc1c(NC(=O)[C@H]2CC[C@@H](COc3ccc([N+](=O)[O-])cc3)CC2)c(F)cc2c(=O)c(C(=O)O)cn(C3CC3)c12", "parasite survival": "47.7% (inactive)"}, {"molecule": "O=c1cc(NCCCN[C@@H]2CCOc3c(Br)cc(Br)cc32)[nH]c2ccsc12", "parasite survival": "30.7% (inactive)"}, {"molecule": "O=C(/C=C/n1cnc(-c2cc(C(F)(F)F)cc(C(F)(F)F)c2)n1)NNc1cnccn1", "parasite survival": "20.8% (inactive)"}, {"molecule": "O=C(/C(=C/c1ccc(Cl)cc1Cl)n1ccnc1)c1ccc(Cl)cc1", "parasite survival": "10.2% (active)"}, {"molecule": "Fc1ccc2c(/C=C/c3nnn[nH]3)c[nH]c2c1", "parasite survival": "47.3% (inactive)"}, {"molecule": "N=C(N)NCCCCC(=O)Nc1cc(C(F)(F)F)cc(NC(=O)c2cc(C(=O)Nc3cc(C(F)(F)F)cc(NC(=O)CCCCNC(=N)N)c3O[C@@H]3CCNC3)ncn2)c1O[C@@H]1CCNC1", "parasite survival": "58.7% (inactive)"}, {"molecule": "CCn1cc(C(=O)O)c(=O)c2cc(F)c(N3CCNC(C)C3)c(F)c21", "note": "(stereo not given)", "parasite survival": "76% (inactive)"}, {"molecule": "COc1nc2ccc(Br)cc2cc1[C@@H](c1ccccc1)[C@@](O)(CCN(C)C)c1cccc2ccccc12", "parasite survival": "14% (active)"}, {"molecule": "N#Cc1c(F)c(Cl)c(NCc2ccccc2)c(C#N)c1F", "parasite survival": "31.9% (inactive)"}, {"molecule": "NC1(C(=O)O)CCP(=O)(O)CC1", "note": "(stereo not given)", "parasite survival": "77.4% (inactive)"}, {"molecule": "C(=C\\c1nc2ccccc2[nH]1)/c1ccc2c(c1)OCO2", "parasite survival": "22.1% (inactive)"}, {"molecule": "O=C(NCc1cccc2ccccc12)c1cccs1", "parasite survival": "32% (inactive)"}, {"molecule": "CCCNc1ccc(S(=O)(=O)Nc2cc(C)on2)cc1", "parasite survival": "65.5% (inactive)"}, {"molecule": "FC(F)(F)Oc1ccc(Nc2ccc3cccc(Cl)c3n2)cc1", "parasite survival": "41.4% (inactive)"}, {"molecule": "Nc1nc2c(ncn2COCCO)c(=O)[nH]1", "parasite survival": "67.4% (inactive)"}, {"molecule": "N#C/C(=C1/SC[C@H](c2ccc(Cl)cc2Cl)S1)n1ccnc1", "parasite survival": "41.2% (inactive)"}, {"molecule": "COc1ccc(C2=CC(c3c(F)cccc3Cl)n3ncnc3N2)cc1", "note": "(stereo not given)", "parasite survival": "71.5% (inactive)"}, {"molecule": "C[C@H]1CC[C@]2(NC1)O[C@H]1C[C@H]3[C@@H]4CC[C@H]5C[C@@H](O)CC[C@]5(C)[C@H]4CC[C@]3(C)[C@H]1[C@@H]2C", "parasite survival": "41.1% (inactive)"}, {"molecule": "Cc1c(N)cccc1Cn1ccc(OCCc2cccs2)cc1=O", "parasite survival": "48.8% (inactive)"}, {"molecule": "O=C(O)C[C@H]1CC[C@H](c2ccc(-c3ccc(Nc4ccc(C(F)(F)F)nc4)cn3)cc2)CC1", "parasite survival": "42.6% (inactive)"}, {"molecule": "CCc1ccc(C2CC(C(F)(F)F)n3ncc(C(=O)NCc4ccc(OC)cc4)c3N2)cc1", "note": "(stereo not given)", "parasite survival": "25.4% (inactive)"}, {"molecule": "COC(=O)Nc1nc2cc([S+]([O-])c3ccccc3)ccc2[nH]1", "note": "(stereo not given)", "parasite survival": "59.2% (inactive)"}, {"molecule": "CC1(C)C[C@H]1C(=O)N/C(=C\\CCCCSC[C@@H](N)C(=O)O)C(=O)O", "parasite survival": "94.5% (inactive)"}, {"molecule": "O=C1[C@H](CC[C@H](O)c2ccc(F)cc2)[C@@H](c2ccc(O)cc2)N1c1ccc(F)cc1", "parasite survival": "91.5% (inactive)"}, {"molecule": "N[C@H](CCC(=O)N[C@@H](Cc1c[nH]c2ccccc12)C(=O)O)C(=O)O", "parasite survival": "84.2% (inactive)"}, {"molecule": "Cc1onc(-c2ccccc2)c1-c1ccc(S(N)(=O)=O)cc1", "parasite survival": "74% (inactive)"}, {"molecule": "CCOc1ccc(C(=O)NCCc2ccccc2)cc1", "parasite survival": "60.8% (inactive)"}, {"molecule": "CC1(C)[C@H](C(=O)O)N2C(=O)C[C@H]2S1(=O)=O", "parasite survival": "35.7% (inactive)"}]}]}
